Experimental data taken from PubChem BioAssay AID2284375 (EPA ToxCast).
Results filed as inconclusive are left out. Calls of active or inactive are those of the source. Rule for the calls: active = hit-call score of the fitted dose curve at least 0.9, where 1 is the maximum; inconclusive = response in the unintended direction; inactive = score below 0.9.

These compounds were tested against Estrogen receptor (Homo sapiens) (UniProt P03372) (assay: ERF_US_NR_hESR1: Eurofins (ERF) Nuclear Receptor (NR) Cell Based Protein-Protein Interaction LeadHunter Assay for human Estrogen Receptor alpha (ERa) Agonism).
Chain of Estrogen receptor (Homo sapiens) (P03372 whole entry, looked up): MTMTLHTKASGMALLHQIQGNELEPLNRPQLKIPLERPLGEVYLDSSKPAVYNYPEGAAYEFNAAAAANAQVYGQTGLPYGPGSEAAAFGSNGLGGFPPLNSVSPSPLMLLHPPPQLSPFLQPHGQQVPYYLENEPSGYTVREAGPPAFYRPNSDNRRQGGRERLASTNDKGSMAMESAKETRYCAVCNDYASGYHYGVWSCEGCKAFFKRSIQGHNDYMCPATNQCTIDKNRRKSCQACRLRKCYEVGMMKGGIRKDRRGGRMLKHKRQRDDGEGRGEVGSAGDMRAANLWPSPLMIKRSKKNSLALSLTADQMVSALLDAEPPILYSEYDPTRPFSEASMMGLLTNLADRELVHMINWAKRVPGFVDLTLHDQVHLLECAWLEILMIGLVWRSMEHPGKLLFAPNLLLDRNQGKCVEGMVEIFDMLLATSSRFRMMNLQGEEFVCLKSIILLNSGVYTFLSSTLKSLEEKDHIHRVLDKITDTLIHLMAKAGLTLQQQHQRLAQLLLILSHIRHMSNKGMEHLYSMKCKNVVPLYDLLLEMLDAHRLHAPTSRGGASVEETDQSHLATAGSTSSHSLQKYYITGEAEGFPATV
Protocol: ERF_US_NR_hESR1 is a cell-based, single-readout assay that uses extracted gene-proteins in a cell-line assay. Measurements were taken 5 hours after chemical dosing in a 384-well plate. See ERalpha Human Estrogen NHR Cell Based Agonist Protein-Protein Interaction Assay, DiscoverX.ERF_US_NR_hESR1 is an assay component calculated from the ERF_US_NR_hESR1 assay. It is designed to […].Data from the assay component ERF_US_NR_hESR1 was analyzed at the assay endpoint, ERF_US_NR_hESR1, in the positive analysis fitting direction relative to DMSO as the negative control and baseline of activity. Using a type of binding reporter, gain-of-signal activity can be used to understand changes in binding as they relate to gene ESR1. To generalize the intended target to other relatable targets, this assay endpoint is annotated to the nuclear receptor intended target family, where the subfamily is steroid.
Cells were seeded in a total volume of 20 uL into white walled, 384-well microplates and incubated at 37C overnight prior to testing. Briefly, intermediate dilution of sample stocks was performed to generate 5X sample in assay buffer. 5 uL of 5X sample was added to cells and incubated at37C for 300 minutes. Final assay vehicle concentration was 1%. The results are expressed as a percent efficacy of the control ligand.

outcome, inactive:
NC(=O)C(F)(F)C(F)(F)C(F)(F)C(F)(F)C(F)(F)C(F)(F)C(F)(F)F
N=C(N)C(F)(F)C(F)(F)C(F)(F)C(F)(F)C(F)(F)C(F)(F)C(F)(F)F
O=P(O)(O)OCCC(F)(F)C(F)(F)C(F)(F)C(F)(F)C(F)(F)C(F)(F)F
OCCC(F)(F)C(F)(F)C(F)(F)C(F)(F)C(F)(F)C(F)(F)F
OCCC(F)(F)C(F)(F)C(F)(F)C(F)(F)C(F)(F)C(F)(F)C(F)(F)C(F)(F)F
FC(F)(F)C(F)(F)C(F)(F)C(F)(F)CCI
O=C(O)C(F)(OC(F)(F)C(F)(OC(F)(F)C(F)(F)C(F)(F)F)C(F)(F)F)C(F)(F)F (stereo not drawn)
C=CC(=O)OCC(F)(F)C(F)(F)C(F)(F)C(F)(F)C(F)(F)C(F)(F)C(F)(F)C(F)F
FC(F)(F)C(F)(F)C(F)(F)C(F)(F)C(F)(F)C(F)(F)I
FC(F)(I)C(F)(F)C(F)(F)C(F)(F)I

AC50, active:
OCC(F)(F)C(F)(F)C(F)(F)C(F)(F)C(F)(F)C(F)(F)CO 25.3 µM
FC(F)(I)C(F)(F)C(F)(F)C(F)(F)C(F)(F)C(F)(F)I 12.1 µM
OCC(F)(F)C(F)(F)C(F)(F)C(F)(F)C(F)(F)C(F)(F)C(F)(F)C(F)(F)CO 17.1 µM
